Test results published in PubChem BioAssay (NCI).
Compounds without any hit were thinned out: in the full panel of roughly 79,000, 15% have a hit. Active and inactive are the calls of the source. Rule as the data show it: active = growth inhibition above about 70%; inactive = the rest.

How the values were obtained:
[1] = NCI Yeast Anticancer Drug Screen. Data for the mec2-1 strain (AID 157); details: S. cerevisiae mec2-1 strain, active compounds read high
Procedure, shortened: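 Yeast mec2-1 mutant treated with compound. Readout: growth inhibition vs vehicle controls.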

[2] = NCI Yeast Anticancer Drug Screen. Data for the rad14 strain (AID 159);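 also: 0% = growth of vehicle-treated control cultures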; details: S. cerevisiae rad14 strain growth inhibition, active compounds read high
Procedure, shortened: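 Here, inhibition of yeast growth was measured after compound exposure, using a strain with a genetic defect in DNA damage repair and vehicle-treated cultures as the reference.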

[3] = NCI Yeast Anticancer Drug Screen. Data for the sgs1 mgt1 strain (AID 161);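 also: 0% = growth of cultures given vehicle only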; details: S. cerevisiae sgs1 mgt1 strain, active compounds read high
Procedure, shortened: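 Mutant yeast exposed to compound; growth scored against vehicle-only wells.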

[4] = NCI Yeast Anticancer Drug Screen. Data for the CLN2oe strain (AID 163);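 also: 0% = growth of vehicle-only control cultures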; details: S. cerevisiae CLN2oe strain, active compounds read high
Procedure, shortened: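 Read-out: yeast growth inhibition, expressed relative to vehicle-only controls. The strain bears an engineered cell-cycle alteration.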

[5] = NCI Yeast Anticancer Drug Screen. Data for the cln2 rad14 strain (AID 165);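 also: 0% = growth equal to vehicle treated cultures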; details: S. cerevisiae cln2 rad14 strain, active compounds read high
Procedure, shortened: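 cln2 rad14 yeast strain; compound exposure; growth inhibition read vs vehicle controls.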

[6] = NCI Yeast Anticancer Drug Screen. Data for the bub3 strain (AID 167); details: S. cerevisiae bub3 mutant strain, active compounds read high
Procedure, shortened: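 Whole-cell yeast assay. The mutant strain was incubated with compounds, and growth inhibition was determined by comparison with vehicle-treated cells.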

[7] = NCI Yeast Anticancer Drug Screen. Data for the wt2 strain (AID 169);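 also: 0% = growth of vehicle-treated yeast cultures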; details: S. cerevisiae wt2 strain growth inhibition, active compounds read high
Procedure, shortened: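 Read-out: growth inhibition versus vehicle-treated control cultures after compound exposure of the yeast strain.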

[8] = NCI Yeast Anticancer Drug Screen. Data for the mlh1 strain (AID 171);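 also: 0% = growth of vehicle-treated control cultures of the same strain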; details: S. cerevisiae mlh1 strain growth inhibition, active compounds read high
Procedure, shortened: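 Read-out: growth inhibition versus vehicle controls. Strain: engineered yeast with a defined DNA repair or cell cycle defect, compound-treated.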

[9] = NCI Yeast Anticancer Drug Screen. Data for the sgs1 strain (AID 173);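 also: 0% = growth of vehicle-only control cultures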; details: S. cerevisiae sgs1 mutant, active compounds read high
Procedure, shortened: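 Read-out: yeast growth inhibition relative to vehicle controls, following compound exposure of a strain with a defined DNA repair/cell cycle alteration.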

[10] = NCI Yeast Anticancer Drug Screen. Data for the mlh1 rad18 strain (AID 175); details: S. cerevisiae mlh1 rad18 strain growth inhibition, active compounds read high
Procedure, shortened: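 Yeast w/ defined DNA-repair lesions; compound exposure; growth vs vehicle controls → % inhibition.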

[11] = NCI Yeast Anticancer Drug Screen. Data for the rad18 strain (AID 177); details: S. cerevisiae rad18 mutant growth inhibition, active compounds read high
Procedure, shortened: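 Readout: growth inhibition vs vehicle controls. Cells: genetically altered yeast strain, DNA repair defect.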

[12] = NCI Yeast Anticancer Drug Screen. Data for the wt1 strain (AID 149);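 also: 0% = growth of vehicle-treated wt1 cultures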; details: S. cerevisiae wt1 strain (SPY 50644) growth inhibition, active compounds read high
Procedure, shortened: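 Measured: growth of wt1 yeast under compound versus vehicle treatment, reported as inhibition.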

[13] = NCI Yeast Anticancer Drug Screen. Data for the rad50EPP+ strain (AID 151);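 also: 0% = growth of vehicle-treated control cultures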; details: S. cerevisiae rad50 mutant strain, active compounds read high
Procedure, shortened: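 Growth inhibition read against vehicle controls in rad50EPP+ yeast, a strain altered in DNA damage repair, after compound exposure.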

[14] = NCI Yeast Anticancer Drug Screen. Data for the mgt1 strain (AID 153); details: S. cerevisiae mgt1 mutant growth inhibition, active compounds read high
Procedure, shortened: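 mgt1 yeast grown with test compound; read-out is growth inhibition versus vehicle-treated cultures.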

[15] = NCI Yeast Anticancer Drug Screen. Data for the rad50 strain (AID 155);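 also: 0% = growth of vehicle-only cultures of the same strain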; details: S. cerevisiae rad50 strain growth inhibition, active compounds read high
Procedure, shortened: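 Growth of the mutant yeast was measured after compound exposure and referenced to vehicle-treated cultures.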

[16] = at 5.0 µM (retest, dose inferred, filed as 0.5)
[17] = at 50.0 µM (retest, dose inferred, filed as 5.0)

Measured: growth inhibition

CCC(C)/C(C)=N/NC(N)=O (centres undefined)
active: [10]; [17] 76%
inactive: [1]; at 100.0 µM 1% | [2]; at 1.2 µM -2% | [2]; at 3.7 µM 0% | [2]; at 11.0 µM 1% | [2]; at 33.0 µM 0% | [2]; at 100.0 µM 0% | [3]; [16] 5% | [3]; [17] 48% | [3]; at 50.0 µM 36.9% | [4]; at 1.2 µM -7% | [4]; at 3.7 µM 0% | [4]; at 11.0 µM 0% | [4]; at 33.0 µM -6% | [4]; at 100.0 µM -5% | [5]; [16] 5% | [5]; [17] 12% | [5]; at 50.0 µM 22.5% | [6]; at 1.2 µM -2% | [6]; at 3.7 µM -2% | [6]; [16] 8% | [6]; at 11.0 µM 0% | [6]; at 33.0 µM -3% | [6]; [17] 43% | [6]; at 50.0 µM 25% | [6]; at 100.0 µM -10% | [7]; at 1.2 µM 1% | [7]; at 3.7 µM 2% | [7]; at 11.0 µM 3% | [7]; at 33.0 µM 4% | [7]; at 100.0 µM 2% | [8]; at 1.2 µM 1% | [8]; at 3.7 µM 1% | [8]; at 11.0 µM 2% | [8]; at 33.0 µM 1% | [8]; at 100.0 µM 0% | [9]; at 1.2 µM 0% | [9]; at 3.7 µM 4% | [9]; at 11.0 µM 3% | [9]; at 33.0 µM 3% | [9]; at 100.0 µM 2% | [10]; [16] 1% | [10]; at 50.0 µM 68% | [11]; at 1.2 µM 1% | [11]; at 3.7 µM 0% | [11]; at 11.0 µM -7% | [11]; at 33.0 µM 3% | [11]; at 100.0 µM 5%

CC[C@@]1(OC(=O)CN(C)C)C(=O)OCc2c1cc1n(c2=O)Cc2cc3ccccc3nc2-1
inactive: [12]; at 1.2 µM -1% | [12]; at 3.7 µM 1% | [12]; at 11.0 µM 23% | [13]; at 1.2 µM 42% | [14]; at 1.2 µM -1% | [14]; at 3.7 µM 1% | [14]; at 11.0 µM 32% | [1]; at 1.2 µM 2% | [1]; at 3.7 µM 23% | [1]; [16] 53% | [2]; at 1.2 µM 2% | [2]; at 3.7 µM 8% | [2]; at 11.0 µM 44% | [3]; [16] 38% | [4]; at 1.2 µM -7% | [4]; at 3.7 µM 2% | [4]; at 11.0 µM 31% | [5]; [16] 15% | [6]; at 1.2 µM -7% | [6]; at 3.7 µM -9% | [6]; [16] -3% | [6]; at 11.0 µM 41% | [7]; at 1.2 µM -1% | [7]; at 3.7 µM 10% | [7]; at 11.0 µM 28% | [8]; at 1.2 µM 0% | [8]; at 3.7 µM 2% | [8]; at 11.0 µM 42% | [9]; at 1.2 µM 6% | [9]; at 3.7 µM 28% | [10]; [16] 36% | [11]; at 1.2 µM 1% | [11]; at 3.7 µM 12% | [11]; at 11.0 µM 60%
active: [12]; at 33.0 µM 85% | [12]; at 100.0 µM 93% | [13]; at 3.7 µM 79% | [13]; at 11.0 µM 92% | [13]; at 33.0 µM 95% | [13]; at 100.0 µM 97% | [14]; at 33.0 µM 90% | [14]; at 100.0 µM 97% | [15]; at 1.2 µM 81% | [15]; at 3.7 µM 95% | [15]; [16] 95% | [15]; at 11.0 µM 96% | [15]; at 33.0 µM 96% | [15]; [17] 97% | [15]; at 50.0 µM 96.8% | [15]; at 100.0 µM 97% | [1]; at 11.0 µM 89% | [1]; at 33.0 µM 94% | [1]; [17] 96% | [1]; at 50.0 µM 99% | [1]; at 100.0 µM 97% | [2]; at 33.0 µM 87% | [2]; at 100.0 µM 95% | [3]; [17] 95% | [3]; at 50.0 µM 93.6% | [4]; at 33.0 µM 73% | [4]; at 100.0 µM 87% | [5]; [17] 89% | [5]; at 50.0 µM 79.8% | [6]; at 33.0 µM 90% | [6]; [17] 93% | [6]; at 50.0 µM 93.7% | [6]; at 100.0 µM 96% | [7]; at 33.0 µM 84% | [7]; at 100.0 µM 93% | [8]; at 33.0 µM 90% | [8]; at 100.0 µM 96% | [9]; at 11.0 µM 82% | [9]; at 33.0 µM 94% | [9]; at 100.0 µM 96% | [10]; [17] 94% | [10]; at 50.0 µM 97.2% | [11]; at 33.0 µM 92% | [11]; at 100.0 µM 96%

O=Cc1ccccc1B(O)O
inactive: [12]; at 1.2 µM -3% | [12]; at 3.7 µM -1% | [12]; at 11.0 µM 66% | [13]; at 1.2 µM 43% | [14]; at 1.2 µM 0% | [14]; at 3.7 µM 2% | [15]; at 1.2 µM 31% | [15]; [16] 48% | [1]; at 1.2 µM 2% | [1]; at 3.7 µM 25% | [1]; [16] -25% | [2]; at 1.2 µM 3% | [2]; at 3.7 µM 13% | [3]; [16] -25% | [4]; at 1.2 µM -4% | [4]; at 3.7 µM 11% | [5]; [16] -52% | [6]; at 1.2 µM -14% | [6]; at 3.7 µM -8% | [6]; [16] -83% | [7]; at 1.2 µM 0% | [7]; at 3.7 µM 1% | [8]; at 1.2 µM 8% | [8]; at 3.7 µM 14% | [9]; at 1.2 µM 18% | [9]; at 3.7 µM 66% | [10]; [16] -48% | [11]; at 1.2 µM 1% | [11]; at 3.7 µM 34%
active: [12]; at 33.0 µM 99% | [12]; at 100.0 µM 99% | [13]; at 3.7 µM 79% | [13]; at 11.0 µM 94% | [13]; at 33.0 µM 97% | [13]; at 100.0 µM 99% | [14]; at 11.0 µM 76% | [14]; at 33.0 µM 99% | [14]; at 100.0 µM 99% | [15]; at 3.7 µM 79% | [15]; at 11.0 µM 96% | [15]; at 33.0 µM 99% | [15]; [17] 95% | [15]; at 50.0 µM 98.8% | [15]; at 100.0 µM 99% | [1]; at 11.0 µM 97% | [1]; at 33.0 µM 99% | [1]; [17] 96% | [1]; at 50.0 µM 99.6% | [1]; at 100.0 µM 100% | [2]; at 11.0 µM 90% | [2]; at 33.0 µM 99% | [2]; at 100.0 µM 99% | [3]; [17] 95% | [3]; at 50.0 µM 98.9% | [4]; at 11.0 µM 84% | [4]; at 33.0 µM 98% | [4]; at 100.0 µM 99% | [5]; [17] 94% | [5]; at 50.0 µM 96.5% | [6]; at 11.0 µM 81% | [6]; at 33.0 µM 98% | [6]; [17] 95% | [6]; at 50.0 µM 99% | [6]; at 100.0 µM 99% | [7]; at 11.0 µM 77% | [7]; at 33.0 µM 100% | [7]; at 100.0 µM 99% | [8]; at 11.0 µM 86% | [8]; at 33.0 µM 99% | [8]; at 100.0 µM 99% | [9]; at 11.0 µM 96% | [9]; at 33.0 µM 99% | [9]; at 100.0 µM 99% | [10]; [17] 94% | [10]; at 50.0 µM 99.5% | [11]; at 11.0 µM 94% | [11]; at 33.0 µM 98% | [11]; at 100.0 µM 99%
